We go through nine compounds from PubChem BioAssay.

Calls of active or inactive are those of the source. Unless noted, how the calls were made is not given here.

A short description of experiment [1]: HepG2 liver cancer cell viability effects, profiling panel, resazurin fluorescence, 24 h, PK04 Diversity Set (AID 1172). To be noted: higher = more signal.
Experiment [2] is described as follows: basal S. cerevisiae growth modulation, no modifier, primary screen, OD600, strain BY4716, 24 h, basal condition (AID 1173). Conditions: OD600, 24 h, higher = more signal, called active from +8 up or from −8 down.
Experiment [3] in a line: MM1S myeloma cell viability, profiling panel, resazurin fluorescence, basal, 24 h, PK04 Diversity Set (AID 1174). Conditions: higher = more signal, called active from +8 up or from −8 down. Background: Resazurin is reduced to fluorescent resorufin, in cell work by metabolically active cells.
The target in experiment [4] is Dihydroorotate dehydrogenase (quinone), mitochondrial (Plasmodium falciparum (isolate 3D7)) (UniProt Q08210). The experiment can be described thus: PfDHODH enzyme inhibitors, primary screen, biochemical, C-terminal His tag, absorbance 600 nm (AID 1175).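 Further: recombinant parasite enzyme with a five histidine tag at its C terminus.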 To be noted: DCIP absorbance 600 nm, higher = more signal, called active from +8 up or from −8 down.
The nature of experiment [5]: P. aeruginosa biofilm formation inhibitors, primary screen, strain PAO1, LB-PBS medium, absorbance 600 nm (AID 1176). Conditions: P. aeruginosa PAO1 growth/biofilm, A600, 12 h; higher = more signal.
The nature of experiment [6]: S. cerevisiae RM11-1a growth modifiers, primary screen, strain RM11-1a, OD600, basal, 24 h (AID 1177).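 Further: cultures grown under basal conditions with no added stressor.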 To be noted: OD600, 24 h, higher = more signal, called active from +8 up or from −8 down.
Experiment [7] is described as follows: E. coli acrAB mutant growth effects, primary screen, E. coli filamentation inducers, strain DRC39, OD650, 24 h (AID 1178).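 Further: growth measured as culture turbidity by optical density at 650 nm.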 To be noted: higher = more signal, called active from +8 up or from −8 down.
A short description of experiment [8]: E. coli acrAB mutant growth effects, primary screen, E. coli filamentation inducers, strain DRC39, OD650, 48 h (AID 1179).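 Further: screen aims at cell division blockers that make cells filament.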 To be noted: E. coli DRC39 delta-acrAB growth, higher = more signal, called active from +8 up or from −8 down.
Experiment [9] in a line: RPMI8226 myeloma cell viability, profiling panel, resazurin fluorescence, basal, 24 h, PK04 Diversity Set (AID 1180).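 Further: RPMI8826 multiple myeloma cell line at 5000 cells per well.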 To be noted: higher = more signal.
For experiment [10], the target named is E3 ubiquitin-protein ligase XIAP (Homo sapiens) (UniProt P98170). Description: XIAP binders, primary screen, biophysical, small-molecule microarray, fluorescence 635 nm (AID 1181).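 Further: score merges 667 nm emission and signal to noise over triplicate slides.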 To be noted: small-molecule microarray binding, higher = more signal.
The subject of experiment [11] is XIP peptide (Xip251-270) binding. The experiment can be described thus: small-molecule binders of XIP peptide, primary screen, biochemical, small-molecule microarray, fluorescence 635/667 nm, 0.1 µg/mL protein (AID 1182). Conditions: fluorescent protein binding, 635 nm, higher = more signal, called active from +8 up or from −8 down.
For a further experiment, the system named is XIP peptide (Xip251-270). Description: small-molecule binders of XIP peptide, primary screen, biochemical, small-molecule microarray, fluorescence 635/667 nm, 0.5 µg/mL protein (AID 1183). Conditions: small-molecule microarray binding, fluorescence 635 nm; higher = more signal.
The nature of experiment [12]: Plasmodium falciparum growth inhibition, primary screen, strain 3D7, DAPI fluorescence, 100 nL (AID 1184).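 Further: parasites grown inside human red blood cells in medium with human serum.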 To be noted: P. falciparum 3D7 growth, 3 d, higher = more signal.
Experiment [13] deals with Homeobox protein Hox-A13 (Mus musculus) (UniProt Q62424). The experiment can be described thus: inhibitors of HoxA13-DNA binding, primary screen, biochemical, fluorescence polarization, labeled oligonucleotide (AID 1185). Conditions: 15 min, higher = more signal, called active from +8 up or from −8 down.
Experiment [14] can be described thus: inhibitors of hydroxyurea-induced Chk1 phosphorylation, primary screen, imaging, HeLa, phospho-Chk1 antibody, percent positive cells (AID 1186). Conditions: hydroxyurea-induced phospho-Chk1 immunofluorescence imaging, higher = more signal.
Experiment [15] can be described thus: inhibitors of hydroxyurea-induced Chk1 phosphorylation, primary screen, imaging, HeLa, phospho-Chk1 nuclear intensity (AID 1187). To be noted: hydroxyurea-induced phospho-Chk1 immunofluorescence imaging, higher = more signal.

Sequence of Dihydroorotate dehydrogenase (quinone), mitochondrial (Plasmodium falciparum (isolate 3D7)) (Q08210 whole entry, looked up): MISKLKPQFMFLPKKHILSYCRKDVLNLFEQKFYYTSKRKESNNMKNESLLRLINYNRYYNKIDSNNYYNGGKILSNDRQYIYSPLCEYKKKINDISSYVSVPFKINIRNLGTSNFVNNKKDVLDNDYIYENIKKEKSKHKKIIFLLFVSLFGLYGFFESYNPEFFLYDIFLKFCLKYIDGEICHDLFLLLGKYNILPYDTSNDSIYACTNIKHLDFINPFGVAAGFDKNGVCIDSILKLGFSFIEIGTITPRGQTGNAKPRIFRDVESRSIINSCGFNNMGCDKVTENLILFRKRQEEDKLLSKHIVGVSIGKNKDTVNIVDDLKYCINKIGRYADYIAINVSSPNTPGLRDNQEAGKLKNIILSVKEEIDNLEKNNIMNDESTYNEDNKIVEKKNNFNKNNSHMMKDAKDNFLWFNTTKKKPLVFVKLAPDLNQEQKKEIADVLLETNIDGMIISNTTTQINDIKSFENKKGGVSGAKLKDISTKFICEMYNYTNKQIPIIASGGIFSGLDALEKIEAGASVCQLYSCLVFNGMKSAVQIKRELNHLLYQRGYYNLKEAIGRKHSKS
Sequence of Homeobox protein Hox-A13 (Mus musculus) (Q62424 whole entry, looked up): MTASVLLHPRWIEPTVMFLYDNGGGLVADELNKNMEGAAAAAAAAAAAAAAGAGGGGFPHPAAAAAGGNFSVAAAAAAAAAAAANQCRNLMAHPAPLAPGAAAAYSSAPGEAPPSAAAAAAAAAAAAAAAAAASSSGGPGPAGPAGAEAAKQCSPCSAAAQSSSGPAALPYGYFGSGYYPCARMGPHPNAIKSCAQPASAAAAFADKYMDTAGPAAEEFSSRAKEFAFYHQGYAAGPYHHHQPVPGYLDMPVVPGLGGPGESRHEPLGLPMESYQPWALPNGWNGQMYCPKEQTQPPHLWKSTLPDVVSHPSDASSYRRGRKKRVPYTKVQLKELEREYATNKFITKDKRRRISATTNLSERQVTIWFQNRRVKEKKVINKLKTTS
Sequence of E3 ubiquitin-protein ligase XIAP (Homo sapiens) (P98170 whole entry, looked up): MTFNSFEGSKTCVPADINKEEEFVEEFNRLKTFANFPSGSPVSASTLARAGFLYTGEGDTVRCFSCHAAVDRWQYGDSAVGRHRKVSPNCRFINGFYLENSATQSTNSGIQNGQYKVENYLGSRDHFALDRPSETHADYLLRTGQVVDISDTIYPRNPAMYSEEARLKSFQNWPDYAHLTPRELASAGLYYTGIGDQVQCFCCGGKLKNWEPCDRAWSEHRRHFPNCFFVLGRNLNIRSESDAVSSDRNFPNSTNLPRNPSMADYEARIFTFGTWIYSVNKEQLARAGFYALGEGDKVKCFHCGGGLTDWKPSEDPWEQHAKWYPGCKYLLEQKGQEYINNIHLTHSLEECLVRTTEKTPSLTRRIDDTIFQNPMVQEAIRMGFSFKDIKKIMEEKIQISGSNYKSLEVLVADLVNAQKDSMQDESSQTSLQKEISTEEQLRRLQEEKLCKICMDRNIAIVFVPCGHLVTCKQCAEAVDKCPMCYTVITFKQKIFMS

`O=C1C2C=CC(C(O)c3ccc(-c4ccccc4)s3)N(Nc3ccccc3F)C2C(=O)N1c1ccccc1` (centres undefined): the z-score in experiment [1] is -1.5; in experiment [2], 0.025 (inactive); in [3] it was -1.38 (inactive); in [5] it was 0.366 (inactive); in experiment [6], 1.19 (inactive); in experiment [7] it was -0.516 (inactive). The z-score in experiment [8] was -0.795 (inactive); in [9], -1.6; in experiment [12], -0.531; in [13], 0.151 (inactive); in experiment [14], 0.184 (inactive); in experiment [15], 0.414 (inactive). Further, the composite z-score is 0.853 (inactive) in experiment [4], 0.0101 in experiment [10], 0.251 (inactive) in experiment [11] and 0.734 in the experiment with XIP peptide (Xip251-270).

Take `CC(c1ccccc1)C(O)C1C=CC2C(=O)N(Cc3ccccc3)C(=O)C2N1n1cnnc1` (centres undefined): the z-score in [1] was -0.69; in experiment [2], -6.59 (inactive); in [3], -0.652 (inactive); in [5], 0.492 (inactive); in [6] it was 0.263 (inactive); in experiment [7], -0.491 (inactive). In addition, the z-score in experiment [8] was -2.39 (inactive); in experiment [9], -0.161; in experiment [12], -0.864; in [13], -1.93 (inactive); in [14] it was 0.106 (inactive); in experiment [15], -0.634 (inactive). The composite z-score was 0.381 (inactive) in [4], 0.456 in [10], -0.429 (inactive) in [11] and 0.908 with XIP peptide (Xip251-270).

As for `Cc1ccc(S[C@]2(C(=O)NCCN3CCOCC3)CC(=O)N(C3CCCCC3)[C@@H]2c2ccc(CO)cc2)cc1`, the z-score is 0.375 in [1]; 0.436 (inactive) in experiment [2]; 0.511 (inactive) in experiment [3]; 0.186 (inactive) in experiment [5]; -0.463 (inactive) in [6]; 0.048 (inactive) in experiment [7]. Further, the z-score in [8] was -0.483 (inactive); in experiment [9], 0.838; in experiment [12], -0.75; in [13] it was -4 (inactive); in experiment [14] it was -0.0334 (inactive); in [15], 0.206 (inactive). The composite z-score in experiment [4] was 0.113 (inactive); in experiment [10], 0.0024; in experiment [11], -0.202 (inactive); in the experiment with XIP peptide (Xip251-270), 0.886.

On to `CCOC(=O)C[C@H]1[C@H](OC(=O)c2ccccc2-c2ccccc2)[C@@H](NC(=O)c2ccc(-c3ccccc3)cc2)c2cc(OCCCO)ccc2N1C(=O)c1ccccc1`, for which the z-score in [1] is -0.607; in [2], 0.579 (inactive); in experiment [3] it was 0.633 (inactive); in [5], -0.341 (inactive); in experiment [6], 1.61 (inactive); in experiment [7], 1.39 (inactive). For the same compound, the z-score in [8] was 0.53 (inactive); in experiment [9], 0.608; in [12] it was -1.43; in experiment [13], -1.95 (inactive); in experiment [14] it was -0.189 (inactive); in [15] it was 0.151 (inactive). The composite z-score was 1.03 (inactive) in experiment [4], -0.121 in experiment [10], 0.788 (inactive) in experiment [11] and 0.79 in the experiment on XIP peptide (Xip251-270).

Take `Cc1ccc(S[C@]2(C(=O)NCC(F)(F)F)CC(=O)N(C3Cc4ccccc4C3)[C@@H]2c2ccc(CO)cc2I)cc1`: the z-score in experiment [1] was 0.788; in [2], -3.18 (inactive); in [3], -2.74 (inactive); in experiment [5] it was 0.0898 (inactive); in [6], -0.391 (inactive); in experiment [7], 0.715 (inactive). Also, the z-score is 0.503 (inactive) in experiment [8]; -1.32 in experiment [9]; 0.178 in experiment [12]; -2.85 (inactive) in experiment [13]; 0.0501 (inactive) in experiment [14]; 0.637 (inactive) in experiment [15]. For the same compound, the composite z-score was 0.427 (inactive) in experiment [4], 0.0499 in experiment [10], 0.448 (inactive) in experiment [11] and -0.273 with XIP peptide (Xip251-270).

Consider `C[n+]1ccc2ccc(O)cc2c1`, for which the z-score in [1] is 0.0027; in [2] it was -1.06 (inactive); in experiment [3], 0.242 (inactive); in [5] it was -0.131 (inactive); in experiment [6], 0.582 (inactive); in experiment [7], 0.0452 (inactive). The z-score in [8] was -0.0896 (inactive); in experiment [9], -0.654; in [12] it was -0.901; in [13] it was -8.11 (active); in experiment [14], 0.124 (inactive); in [15], 0.282 (inactive). In addition, the composite z-score was -0.843 (inactive) in [4], 0.473 in experiment [10], 1.35 (inactive) in experiment [11] and 0.612 in the experiment with XIP peptide (Xip251-270).

Turning to `CCOC(=O)C[C@H]1[C@H](OC(=O)c2ccc(C(=O)c3ccccc3)cc2)[C@@H](NC(=O)c2ccc3ccccc3n2)c2cc(OCCCO)ccc2N1C(=O)c1ccc2ccccc2n1`, the z-score is 0.44 in experiment [1]; -0.0495 (inactive) in experiment [2]; 0.433 (inactive) in experiment [3]; 0.808 (inactive) in [5]; 0.081 (inactive) in [6]; 0.322 (inactive) in [7]. Further, the z-score in experiment [8] was 0.388 (inactive); in experiment [9] it was 0.416; in [12], -2.55; in [13] it was -2.61 (inactive); in experiment [14] it was 0.226 (inactive); in experiment [15] it was 0.194 (inactive). Moreover, the composite z-score was 0.681 (inactive) in [4], -0.0525 in [10], 0.545 (inactive) in experiment [11] and 0.613 with XIP peptide (Xip251-270).

Regarding `COc1ccc([Si](C)(C)[C@H]2[C@H](CC(=O)N(CCO)Cc3ccccc3)O[C@@]3(C(=O)N(Cc4cccc(N5C(=O)c6cccc7cccc5c67)c4)c4ccccc43)[C@@H]2C)cc1`, the z-score in experiment [1] is -0.101; in experiment [2], 0.476 (inactive); in experiment [3] it was -3.19 (inactive); in [5], 1.98 (inactive); in experiment [6], 0.768 (inactive); in experiment [7], 0.67 (inactive). The z-score in [8] was 0.865 (inactive); in experiment [9], -2.93; in [12], -2.72; in experiment [13] it was -1.4 (inactive); in experiment [14] it was -1.31 (inactive); in experiment [15], -1.11 (inactive). Further, the composite z-score is -2.98 (inactive) in experiment [4], 0.0564 in [10], 0.719 (inactive) in [11] and 0.6 in the experiment on XIP peptide (Xip251-270).

On to `C=C(CCCC)C(=O)CC[C@H](OC(=O)c1ccccc1-c1ccccc1C(=O)O)c1ccc(CO)o1`, for which the z-score is 0.985 in experiment [1]; 0.671 (inactive) in experiment [2]; 0.319 (inactive) in [3]; 0.497 (inactive) in experiment [5]; 0.996 (inactive) in experiment [6]; -0.154 (inactive) in [7]. The z-score in experiment [8] is 0.16 (inactive); in [9] it was 0.64; in [12], -0.714; in [13], -6.05 (inactive); in [14], -0.131 (inactive); in experiment [15] it was -0.23 (inactive). In addition, the composite z-score was -0.72 (inactive) in experiment [4], -0.154 in [10], 0.556 (inactive) in experiment [11] and 0.582 with XIP peptide (Xip251-270).
